Reference: paper PMC7862700, “An all-to-all approach to the identification of sequence-specific readers for epigenetic DNA modifications on cytosine”

Tests used:
Assay in all cases: DAPPL (digital affinity profiling via proximity ligation, sequencing); 10 mM Tris-HCl pH 7.5, 50 mM NaCl, 1 mM DTT, 4% glycerol, room temperature, 30 min; GST-TFs on glutathione beads, 16-mer random dsDNA library, 0.1% formaldehyde crosslink after washing; high values mean tight binding
Conditions in all cases: protein: recombinant; tags: N-terminal GST; dsDNA, one strand shown
ERF = biological target: T1, ERF (Homo sapiens, UniProt P50548 1-548)
T1 sequence: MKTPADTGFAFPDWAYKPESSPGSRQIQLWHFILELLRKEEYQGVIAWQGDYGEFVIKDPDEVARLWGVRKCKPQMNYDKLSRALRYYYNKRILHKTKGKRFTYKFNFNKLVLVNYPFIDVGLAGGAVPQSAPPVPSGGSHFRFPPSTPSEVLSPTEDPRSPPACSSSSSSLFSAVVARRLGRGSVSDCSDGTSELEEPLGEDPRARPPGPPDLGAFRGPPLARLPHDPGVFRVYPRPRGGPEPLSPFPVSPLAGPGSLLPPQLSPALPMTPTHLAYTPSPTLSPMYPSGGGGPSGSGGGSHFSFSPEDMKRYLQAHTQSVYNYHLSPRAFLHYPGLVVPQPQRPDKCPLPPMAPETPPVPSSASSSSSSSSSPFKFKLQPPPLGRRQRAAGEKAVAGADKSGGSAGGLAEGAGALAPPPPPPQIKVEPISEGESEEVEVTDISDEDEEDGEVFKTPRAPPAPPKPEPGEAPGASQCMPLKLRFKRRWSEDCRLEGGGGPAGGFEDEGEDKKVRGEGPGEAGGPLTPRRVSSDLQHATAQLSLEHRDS
Method in brief: (§1)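 Human transcription factors were made in yeast as GST fusions, captured on glutathione beads and barcoded with DNA. With a tag-only sample included, the pool was incubated with 200 nmole of a random double-stranded 16-mer DNA library in Tris/NaCl/DTT/glycerol buffer at room temperature for 30 min, then crosslinked with 0.1% formaldehyde after washing, ligated by proximity, amplified and sequenced. For binding signal, each hexamer's read frequency for a factor is divided by its frequency for the tag-only sample.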

ETV3L = biological target: T2, ETV3L (Homo sapiens, UniProt Q6ZN32 1-361)
T2 sequence: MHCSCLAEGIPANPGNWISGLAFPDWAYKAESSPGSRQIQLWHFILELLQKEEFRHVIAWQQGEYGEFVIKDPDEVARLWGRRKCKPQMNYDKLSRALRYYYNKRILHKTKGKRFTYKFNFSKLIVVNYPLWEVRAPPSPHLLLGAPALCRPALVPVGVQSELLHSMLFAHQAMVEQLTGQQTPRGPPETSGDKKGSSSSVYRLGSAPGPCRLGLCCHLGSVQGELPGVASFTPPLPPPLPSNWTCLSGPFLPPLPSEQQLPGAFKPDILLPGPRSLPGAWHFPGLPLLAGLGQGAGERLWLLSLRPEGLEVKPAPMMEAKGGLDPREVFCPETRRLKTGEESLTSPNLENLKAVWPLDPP
Method in brief: as §1

ETS2 = biological target: T3, ETS2 (Homo sapiens, UniProt P15036 1-469)
T3 sequence: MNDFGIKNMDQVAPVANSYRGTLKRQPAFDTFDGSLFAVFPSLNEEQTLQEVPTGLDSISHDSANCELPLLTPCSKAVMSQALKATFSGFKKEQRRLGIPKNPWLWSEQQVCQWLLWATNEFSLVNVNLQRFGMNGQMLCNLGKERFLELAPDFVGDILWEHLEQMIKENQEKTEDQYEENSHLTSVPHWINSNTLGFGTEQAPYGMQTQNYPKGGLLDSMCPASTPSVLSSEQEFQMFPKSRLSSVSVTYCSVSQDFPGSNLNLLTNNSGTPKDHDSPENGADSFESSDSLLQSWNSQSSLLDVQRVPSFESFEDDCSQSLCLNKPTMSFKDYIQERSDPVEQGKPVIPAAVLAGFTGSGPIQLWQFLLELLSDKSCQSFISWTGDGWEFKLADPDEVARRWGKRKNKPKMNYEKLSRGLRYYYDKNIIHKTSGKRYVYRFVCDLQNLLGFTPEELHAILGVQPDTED
Method in brief: as §1

SPDEF = biological target: T4, SPDEF (Homo sapiens, UniProt O95238 1-335)
T4 sequence: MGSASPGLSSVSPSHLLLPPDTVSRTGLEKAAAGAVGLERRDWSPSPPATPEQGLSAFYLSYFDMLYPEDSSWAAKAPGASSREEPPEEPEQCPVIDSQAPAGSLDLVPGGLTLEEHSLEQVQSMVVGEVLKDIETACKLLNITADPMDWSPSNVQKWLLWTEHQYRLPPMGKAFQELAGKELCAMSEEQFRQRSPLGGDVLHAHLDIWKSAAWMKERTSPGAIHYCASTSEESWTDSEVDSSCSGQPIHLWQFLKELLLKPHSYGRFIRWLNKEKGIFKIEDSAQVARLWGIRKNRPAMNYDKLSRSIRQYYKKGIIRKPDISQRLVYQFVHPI
Method in brief: as §1

ETV7 = biological target: T5, ETV7 (Homo sapiens, UniProt Q9Y603 1-341)
T5 sequence: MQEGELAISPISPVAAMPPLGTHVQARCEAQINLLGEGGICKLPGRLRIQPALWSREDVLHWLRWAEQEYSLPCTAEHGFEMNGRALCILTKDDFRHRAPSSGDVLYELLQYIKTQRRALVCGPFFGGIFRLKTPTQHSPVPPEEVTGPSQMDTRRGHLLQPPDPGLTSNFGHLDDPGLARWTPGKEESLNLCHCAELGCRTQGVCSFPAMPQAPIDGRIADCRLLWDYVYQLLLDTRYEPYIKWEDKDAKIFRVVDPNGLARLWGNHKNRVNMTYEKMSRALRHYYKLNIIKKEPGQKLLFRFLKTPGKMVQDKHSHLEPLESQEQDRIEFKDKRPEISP
Method in brief: as §1

ELF5 = biological target: T6, ELF5 (Homo sapiens, UniProt Q9UKW6-2 1-255)
T6 sequence: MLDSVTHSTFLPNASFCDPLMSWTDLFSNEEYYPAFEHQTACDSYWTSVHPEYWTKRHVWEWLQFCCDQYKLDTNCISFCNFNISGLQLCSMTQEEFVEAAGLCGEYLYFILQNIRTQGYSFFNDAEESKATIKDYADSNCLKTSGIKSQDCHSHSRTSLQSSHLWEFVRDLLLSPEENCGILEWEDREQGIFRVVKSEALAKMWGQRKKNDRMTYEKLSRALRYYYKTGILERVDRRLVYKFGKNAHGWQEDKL
Method in brief: as §1

ETV3 = biological target: T7, ETV3 (Homo sapiens, UniProt P41162-2 1-143)
T7 sequence: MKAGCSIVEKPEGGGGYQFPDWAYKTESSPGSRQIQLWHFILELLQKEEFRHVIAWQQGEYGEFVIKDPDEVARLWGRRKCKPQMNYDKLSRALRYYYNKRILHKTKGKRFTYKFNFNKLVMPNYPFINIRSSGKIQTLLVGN
Method in brief: as §1

ETV6 = ETV6 (Homo sapiens, UniProt P41212 1-452)
Sequence of ETV6 (P41212 whole entry): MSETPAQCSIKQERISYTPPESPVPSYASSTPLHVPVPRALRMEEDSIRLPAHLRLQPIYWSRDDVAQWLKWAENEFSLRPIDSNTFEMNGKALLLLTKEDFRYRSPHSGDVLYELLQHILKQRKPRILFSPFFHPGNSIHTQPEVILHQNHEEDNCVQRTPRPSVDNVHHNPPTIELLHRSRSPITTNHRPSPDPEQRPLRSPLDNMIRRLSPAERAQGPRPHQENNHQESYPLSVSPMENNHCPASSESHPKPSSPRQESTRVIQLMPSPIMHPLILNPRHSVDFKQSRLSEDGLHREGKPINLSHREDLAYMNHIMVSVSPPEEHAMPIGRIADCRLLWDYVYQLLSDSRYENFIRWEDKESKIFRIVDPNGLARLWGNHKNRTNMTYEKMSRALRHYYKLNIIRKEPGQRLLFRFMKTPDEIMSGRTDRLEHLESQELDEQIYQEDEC
Method in brief: as §1

Sequence	binding signal (ERF)	binding signal (ETV3L)	binding signal (ETS2)	binding signal (SPDEF)	binding signal (ETV7)	binding signal (ELF5)	binding signal (ETV3)	binding signal (ETV6)
ATGCGC	1.24 fold enrichment (6-mer frequency, TF over GST control)	1.22 fold enrichment (6-mer frequency, TF over GST control)	1.19 fold enrichment (6-mer frequency, TF over GST control)	1.1 fold enrichment (6-mer frequency, TF over GST control)	1.22 fold enrichment (6-mer frequency, TF over GST control)	1.14 fold enrichment (6-mer frequency, TF over GST control)	1.17 fold enrichment (6-mer frequency, TF over GST control)	1.22 fold enrichment (6-mer frequency, TF over GST control)
GCTCAC	1.58 fold enrichment (6-mer frequency, TF over GST control)	1.57 fold enrichment (6-mer frequency, TF over GST control)	1.43 fold enrichment (6-mer frequency, TF over GST control)	1.42 fold enrichment (6-mer frequency, TF over GST control)	1.4 fold enrichment (6-mer frequency, TF over GST control)	1.49 fold enrichment (6-mer frequency, TF over GST control)	1.47 fold enrichment (6-mer frequency, TF over GST control)	1.45 fold enrichment (6-mer frequency, TF over GST control)
TCTCGT	1.16 fold enrichment (6-mer frequency, TF over GST control)	1.21 fold enrichment (6-mer frequency, TF over GST control)	1.34 fold enrichment (6-mer frequency, TF over GST control)	1.15 fold enrichment (6-mer frequency, TF over GST control)	1.2 fold enrichment (6-mer frequency, TF over GST control)	1.24 fold enrichment (6-mer frequency, TF over GST control)	1.03 fold enrichment (6-mer frequency, TF over GST control)	1.18 fold enrichment (6-mer frequency, TF over GST control)
ACTCTG	1.43 fold enrichment (6-mer frequency, TF over GST control)	1.28 fold enrichment (6-mer frequency, TF over GST control)	1.29 fold enrichment (6-mer frequency, TF over GST control)	1.16 fold enrichment (6-mer frequency, TF over GST control)	1.21 fold enrichment (6-mer frequency, TF over GST control)	1.2 fold enrichment (6-mer frequency, TF over GST control)	1.27 fold enrichment (6-mer frequency, TF over GST control)	1.23 fold enrichment (6-mer frequency, TF over GST control)
TGTAAT	1.14 fold enrichment (6-mer frequency, TF over GST control)	1.18 fold enrichment (6-mer frequency, TF over GST control)	1.23 fold enrichment (6-mer frequency, TF over GST control)	1.25 fold enrichment (6-mer frequency, TF over GST control)	1.26 fold enrichment (6-mer frequency, TF over GST control)	1.22 fold enrichment (6-mer frequency, TF over GST control)	1.05 fold enrichment (6-mer frequency, TF over GST control)	1.22 fold enrichment (6-mer frequency, TF over GST control)
AAACCA	1.16 fold enrichment (6-mer frequency, TF over GST control)	1.18 fold enrichment (6-mer frequency, TF over GST control)	1.17 fold enrichment (6-mer frequency, TF over GST control)	1.1 fold enrichment (6-mer frequency, TF over GST control)	1.2 fold enrichment (6-mer frequency, TF over GST control)	1.13 fold enrichment (6-mer frequency, TF over GST control)	1.15 fold enrichment (6-mer frequency, TF over GST control)	1.21 fold enrichment (6-mer frequency, TF over GST control)
